This is part of a sample that, as a whole, favours compounds with a hit. Of some 83,000 tested, about 20% had one in any assay.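 The test compound was applied at a single concentration to cells in 96-well plates for 48 hours, and percent growth was recorded.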 A number with no mark means an inactive call. The source made the active and inactive calls. Rule for the calls: active = growth percent below 10; inactive = the rest.
What follows are compounds tested on SK-MEL-5 melanoma (assay: NCI-60 one-dose screen, 48 h (100 = growth as untreated, 0 = no growth, -100 = all killed)). Conditions: 10 µM unless noted.
For `N#Cc1c(-c2ccc(F)cc2)nc(SCc2ccc(F)cc2)nc1N1CCNCC1`, the growth was -67.4% (active).
`N#Cc1c(-c2ccc(F)cc2)nc(SCc2ccccc2)nc1N1CCNCC1` was tested, and the growth was -100% (active).
`CS(=O)(=O)c1ccc(-n2nc(C(=O)NCc3ccccc3)cc2-c2ccc(Cl)cc2)cc1` gave a growth of 71.5%.
`Cc1cccc(C)c1Nc1nnc(-c2c[nH]c3ccccc23)o1` showed a growth of 94.1%.
`COc1ccc(/C=C/C(=O)c2ccc(S(=O)(=O)NCCNc3nc(N(C)C)nc(N4CCOCC4)n3)cc2)cc1` gave a growth of 94.6%.
Compound `COc1ccc(NC(=O)Cn2c(/C=C/c3cccc(Br)c3)nc3ccccc3c2=O)cc1` has a growth of 78.5%.
With `O=C1CCC(N2C(=O)c3cccc(NCCCCCC(=O)N4CCN(c5ccc6nc7c(nc6c5C(F)(F)F)C(=O)c5ncccc5C7=O)CC4)c3C2=O)C(=O)N1` (stereo unspecified) the growth was -95.3% (active).
Work on `O=C(CSc1nnc(-c2ccc(-c3nc4ccc(Cl)cc4[nH]3)cc2)o1)Nc1ccccc1` yielded a growth of 13.2%.
With `CC(C)(C)OC(=O)N1CCC2(CC1)Oc1ccccc1[C@H]1CC(c3ccc(Br)cc3)=NN12` the growth was 76.2%.
For `NS(=O)(=O)c1ccc(N2N=C(c3ccc(NC(=O)Nc4ccccc4)cc3)CC2c2ccc(Br)cc2)cc1` (stereo unspecified), the growth was -99.8% (active).
`CC1=C(C(=O)OCc2ccccc2)C(c2ccc(N(C)C)cc2)n2c(nc3ccccc32)N1` (stereo unspecified) was tested, and the growth was 71.7%.
With `Cc1ccc(O)cc1Nc1nc(SCCN2CCOCC2)nc2c1cnn2CC(Cl)c1ccc(Br)cc1` (stereo unspecified) the growth was -0.938% (active).
For `C/C(=N/O)c1ccc(NC(=O)CSc2nnc(-c3ccc(-c4nc5ccc(Cl)cc5[nH]4)cc3)o2)cc1`, the growth was -60.4% (active).
Work on `CCCCNc1ccc2c3c(cccc13)C(=O)N(NCC(O)COc1ccc3c(C)cc(=O)oc3c1)C2=O` (stereo unspecified) yielded a growth of 77.9%.
`COc1ccc2[nH]c(=O)cc(-n3ncc(C(=O)/C=C/c4cc(OC)c(OC)c(OC)c4)c3C)c2c1` was tested, and the growth was -93.9% (active).
In the case of `COc1ccc(-c2cc(-c3cc(OC)c(OC)c(OC)c3)[nH]c(=O)c2C#N)cc1`, the growth is reported as 64.9%.
In the case of `COc1ccc2[nH]c(O)c(N=Nc3nc(-c4ccc(Br)cc4)cs3)c2c1`, the growth is reported as 35.1%.
In the case of `COc1ccc2[nH]cc(-c3cc(N)n4nc(-c5c[nH]c6ccccc56)cc4n3)c2c1`, the growth is reported as -93.2% (active).
For `Nc1cc(-c2c[nH]c3ccc(F)cc23)nc2cc(-c3c[nH]c4ccccc34)nn12`, the growth was -4.35% (active).
`COC(=O)c1cccc(Oc2ccc(NC(=O)Nc3cc(C(F)(F)F)ccc3F)cc2)c1` showed a growth of 94.5%.
In the case of `N#C/C(=C1/C(=O)Nc2ccccc21)c1nnc(NC(=O)c2ccc(-n3c(=O)[nH]c4ccccc4c3=O)cc2)s1`, the growth is reported as 10.3%.
For `Cc1ccc(N=Nc2c(N)nn3c(-c4cc5cc(Br)ccc5oc4=O)ccnc23)cc1`, the growth was 50.8%.
For `Cc1ccc(C2CC(c3ccc(NC(=O)Nc4ccccc4)cc3)=NN2c2ccc(S(C)(=O)=O)cc2)cc1` (stereo unspecified), the growth was -99.9% (active).
In the case of `O=C(NN1C(=O)/C(=C/C=C/c2ccc([N+](=O)[O-])o2)SC1=S)c1ccc(O)cc1`, the growth is reported as -100% (active).
`COc1cc(CNC(=O)C[C@H](C)CCC=C(C)C)ccc1OCc1cn(-c2ccccc2F)nn1` showed a growth of 70.8%.
In the case of `OC(c1ccccc1)(c1ccccc1)C1CCN(c2ccc3nnc(Cl)n3n2)CC1`, the growth is reported as -84.6% (active).
`Cc1nc2sccn2c1-c1nnc(SCC(C)C)o1` was tested, and the growth was 89.4%.
For `N#Cc1ccc(C(=O)CSc2nc3c(c(Nc4ccc(S(N)(=O)=O)cc4)n2)CCC3)cc1`, the growth was 71.9%.
With `Cc1cccc(/C=C/c2ccc(NC(=S)NCCCCN(C)C)cc2)c1` the growth was -92.3% (active).
With `O=C(N/N=C/c1ccoc1)c1[nH]c2ccc(Br)cc2c1-c1ccccc1` the growth was -97.2% (active).
With `O=C(CSc1nc2sc3c(c2c(=O)n1-c1ccc(Cl)cc1)CCCC3)NNC(=O)c1ccc(F)cc1` the growth was 66.9%.
`C=CCSc1nnc(-c2ccc(-c3nc4ccc(Cl)cc4[nH]3)cc2)o1` gave a growth of 35.9%.
With `O=C(N/N=C/c1ccc(Cl)cc1)c1ccc(OCc2nc3ccc(Cl)cc3[nH]2)cc1` the growth was 52.2%.
`Cc1cccc(NCC(=O)N2CCN(c3ncnc4c3cnn4-c3ccccc3)CC2)c1` gave a growth of 37.5%.
`CN(C)c1nc(NCCNS(=O)(=O)c2ccc(C(=O)/C=C/c3ccc(Cl)cc3)cc2)nc(N2CCOCC2)n1` gave a growth of 46.2%.
`CC1=C(C(=O)Nc2ccccc2)C(c2cccc(Cl)c2Cl)n2c(nc3ccccc32)N1` (stereo unspecified) gave a growth of 46.7%.
In the case of `CCOC(=O)/C(F)=C/C1CC1C(c1ccccc1)c1ccccc1` (stereo unspecified), the growth is reported as 88.9%.
In the case of `CN(C(=O)CN1C(=O)/C(=C/c2ccco2)SC1=S)C1CCS(=O)(=O)C1` (stereo unspecified), the growth is reported as 98.5%.

The compounds below were run on UACC-62 melanoma in the same assay as above. Conditions: 10 µM unless noted.
With `N#Cc1c(-c2ccc(F)cc2)nc(SCc2ccc(F)cc2)nc1N1CCNCC1` the growth was -91.6% (active).
With `N#Cc1c(-c2ccc(F)cc2)nc(SCc2ccccc2)nc1N1CCNCC1` the growth was -97.3% (active).
In the case of `CS(=O)(=O)c1ccc(-n2nc(C(=O)NCc3ccccc3)cc2-c2ccc(Cl)cc2)cc1`, the growth is reported as 73.9%.
Work on `Cc1cccc(C)c1Nc1nnc(-c2c[nH]c3ccccc23)o1` yielded a growth of 83.2%.
`COc1ccc(/C=C/C(=O)c2ccc(S(=O)(=O)NCCNc3nc(N(C)C)nc(N4CCOCC4)n3)cc2)cc1` gave a growth of 76.9%.
`COc1ccc(NC(=O)Cn2c(/C=C/c3cccc(Br)c3)nc3ccccc3c2=O)cc1` gave a growth of 68.4%.
`O=C1CCC(N2C(=O)c3cccc(NCCCCCC(=O)N4CCN(c5ccc6nc7c(nc6c5C(F)(F)F)C(=O)c5ncccc5C7=O)CC4)c3C2=O)C(=O)N1` (stereo unspecified) was tested, and the growth was -72.7% (active).
In the case of `O=C(CSc1nnc(-c2ccc(-c3nc4ccc(Cl)cc4[nH]3)cc2)o1)Nc1ccccc1`, the growth is reported as 7.34% (active).
`CC(C)(C)OC(=O)N1CCC2(CC1)Oc1ccccc1[C@H]1CC(c3ccc(Br)cc3)=NN12` showed a growth of 41.3%.
For `NS(=O)(=O)c1ccc(N2N=C(c3ccc(NC(=O)Nc4ccccc4)cc3)CC2c2ccc(Br)cc2)cc1` (stereo unspecified), the growth was -96.2% (active).
`CC1=C(C(=O)OCc2ccccc2)C(c2ccc(N(C)C)cc2)n2c(nc3ccccc32)N1` (stereo unspecified) was tested, and the growth was 42%.
Compound `Cc1ccc(O)cc1Nc1nc(SCCN2CCOCC2)nc2c1cnn2CC(Cl)c1ccc(Br)cc1` (stereo unspecified) has a growth of 15.6%.
For `C/C(=N/O)c1ccc(NC(=O)CSc2nnc(-c3ccc(-c4nc5ccc(Cl)cc5[nH]4)cc3)o2)cc1`, the growth was -86.6% (active).
`CCCCNc1ccc2c3c(cccc13)C(=O)N(NCC(O)COc1ccc3c(C)cc(=O)oc3c1)C2=O` (stereo unspecified) was tested, and the growth was 69.2%.
`COc1ccc2[nH]c(=O)cc(-n3ncc(C(=O)/C=C/c4cc(OC)c(OC)c(OC)c4)c3C)c2c1` was tested, and the growth was -69.5% (active).
In the case of `COc1ccc(-c2cc(-c3cc(OC)c(OC)c(OC)c3)[nH]c(=O)c2C#N)cc1`, the growth is reported as 59.3%.
For `COc1ccc2[nH]c(O)c(N=Nc3nc(-c4ccc(Br)cc4)cs3)c2c1`, the growth was 18.7%.
With `COc1ccc2[nH]cc(-c3cc(N)n4nc(-c5c[nH]c6ccccc56)cc4n3)c2c1` the growth was -81% (active).
With `Nc1cc(-c2c[nH]c3ccc(F)cc23)nc2cc(-c3c[nH]c4ccccc34)nn12` the growth was -8.04% (active).
With `COC(=O)c1cccc(Oc2ccc(NC(=O)Nc3cc(C(F)(F)F)ccc3F)cc2)c1` the growth was 69.6%.
Compound `N#C/C(=C1/C(=O)Nc2ccccc21)c1nnc(NC(=O)c2ccc(-n3c(=O)[nH]c4ccccc4c3=O)cc2)s1` has a growth of 42%.
Compound `Cc1ccc(N=Nc2c(N)nn3c(-c4cc5cc(Br)ccc5oc4=O)ccnc23)cc1` has a growth of 99.5%.
With `Cc1ccc(C2CC(c3ccc(NC(=O)Nc4ccccc4)cc3)=NN2c2ccc(S(C)(=O)=O)cc2)cc1` (stereo unspecified) the growth was -80.3% (active).
`O=C(NN1C(=O)/C(=C/C=C/c2ccc([N+](=O)[O-])o2)SC1=S)c1ccc(O)cc1` was tested, and the growth was -99.3% (active).
`COc1cc(CNC(=O)C[C@H](C)CCC=C(C)C)ccc1OCc1cn(-c2ccccc2F)nn1` showed a growth of 69.5%.
`OC(c1ccccc1)(c1ccccc1)C1CCN(c2ccc3nnc(Cl)n3n2)CC1` gave a growth of 54.5%.
`Cc1nc2sccn2c1-c1nnc(SCC(C)C)o1` was tested, and the growth was 77.2%.
`N#Cc1ccc(C(=O)CSc2nc3c(c(Nc4ccc(S(N)(=O)=O)cc4)n2)CCC3)cc1` was tested, and the growth was 83.1%.
`Cc1cccc(/C=C/c2ccc(NC(=S)NCCCCN(C)C)cc2)c1` was tested, and the growth was -88.4% (active).
In the case of `O=C(N/N=C/c1ccoc1)c1[nH]c2ccc(Br)cc2c1-c1ccccc1`, the growth is reported as -99.6% (active).
For `O=C(CSc1nc2sc3c(c2c(=O)n1-c1ccc(Cl)cc1)CCCC3)NNC(=O)c1ccc(F)cc1`, the growth was 41.1%.
`C=CCSc1nnc(-c2ccc(-c3nc4ccc(Cl)cc4[nH]3)cc2)o1` was tested, and the growth was 39.4%.
For `O=C(N/N=C/c1ccc(Cl)cc1)c1ccc(OCc2nc3ccc(Cl)cc3[nH]2)cc1`, the growth was 47.5%.
`Cc1cccc(NCC(=O)N2CCN(c3ncnc4c3cnn4-c3ccccc3)CC2)c1` showed a growth of 34.6%.
`CN(C)c1nc(NCCNS(=O)(=O)c2ccc(C(=O)/C=C/c3ccc(Cl)cc3)cc2)nc(N2CCOCC2)n1` was tested, and the growth was 52.5%.
Compound `CC1=C(C(=O)Nc2ccccc2)C(c2cccc(Cl)c2Cl)n2c(nc3ccccc32)N1` (stereo unspecified) has a growth of 46.7%.
`CCOC(=O)/C(F)=C/C1CC1C(c1ccccc1)c1ccccc1` (stereo unspecified) was tested, and the growth was 65.1%.
With `CN(C(=O)CN1C(=O)/C(=C/c2ccco2)SC1=S)C1CCS(=O)(=O)C1` (stereo unspecified) the growth was 90%.
